Results published in PubChem BioAssay AID2551 (National Center for Advancing Translational Sciences (NCATS), 2010).
The campaign covered roughly 310,000 compounds. About 17,000 (5.5%) were called active. Another 11% or so got no clear call; they are omitted. The full list was thinned out, with actives kept by preference. Unmarked numbers belong to inactive results. The call rests on the fitted dose curve; in most records, active means well fitted inhibition curve with a large enough effect; inconclusive means small, poorly fitted or top-dose-only effect, or effect the other way; inactive means no such curve, though single readings can be large or run the other way.

Target: Nuclear receptor ROR-gamma (Mus musculus) (UniProt P51450)
Assay: qHTS for inhibitors of ROR gamma transcriptional activity; further: nearly all actives have a fitted effect of over 60% in size
Conditions: Drosophila S2 Gal4-RORgamma UAS-luciferase reporter, 20 h; series mostly up to 53.6 µM; activity change, negative = inhibition: at the top concentration
Summary of the method: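 Schneider cells (Drosophila), stable Gal4 DBD–ROR gamma + UAS-luc; 1 hr cmpd preincubation; Cu2+ induction 700 uM final; 20 hr ambient; luminescence.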
On the % scale 0 is the no-effect control and ±100 the full control effect; potency means the concentration at half of the fitted maximal effect.

Chain of Nuclear receptor ROR-gamma (Mus musculus) (P51450 whole entry, looked up): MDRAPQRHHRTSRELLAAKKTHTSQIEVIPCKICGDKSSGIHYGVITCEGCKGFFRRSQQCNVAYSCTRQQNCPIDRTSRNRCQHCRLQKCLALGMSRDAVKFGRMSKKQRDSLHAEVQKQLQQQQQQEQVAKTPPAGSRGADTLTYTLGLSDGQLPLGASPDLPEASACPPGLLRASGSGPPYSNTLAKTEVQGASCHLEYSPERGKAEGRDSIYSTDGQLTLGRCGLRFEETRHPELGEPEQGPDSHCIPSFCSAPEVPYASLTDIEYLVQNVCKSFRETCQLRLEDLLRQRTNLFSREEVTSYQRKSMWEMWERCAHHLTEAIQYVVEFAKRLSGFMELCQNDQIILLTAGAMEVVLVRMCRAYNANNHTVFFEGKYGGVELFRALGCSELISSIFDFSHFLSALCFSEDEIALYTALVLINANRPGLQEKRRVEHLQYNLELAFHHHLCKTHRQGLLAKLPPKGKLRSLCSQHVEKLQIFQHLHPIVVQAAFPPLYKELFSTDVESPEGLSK

Going from CCn1ccnc1CNC(=O)CC1C(=O)NCCN1CCCc1ccccc1 (stereo not drawn) to CCC(Cc1ccccc1)NS(=O)(=O)c1ccc2c(c1)NC(=O)CS2 (stereo not drawn), the “activity change, negative = inhibition” value rises from -26.2% to 17.2%.

First: O=C(NCCS(=O)(=O)N1CCN(c2ccccc2F)CC1)c1ccc(Br)o1
Second: O=C(c1c(F)cccc1F)N1CCN(c2ncc(Br)cn2)CC1
The “activity change, negative = inhibition” value of the first is higher: 14.8% for the first, 11.8% for the second.

Going from Cc1cccc(NC(=O)c2cccnc2Cl)n1 to c1ccc(NCc2cccc3ccccc23)nc1, the “activity change, negative = inhibition” value rises from 7.82% to 15.3%.

Going from OCC1(CCOc2ccccc2)CCN(Cc2cn[nH]c2-c2ccccc2)CC1 to CC(C)(O)C#Cc1ccc(CN2CCC(CO)(CCc3ccccc3)CC2)cc1, the “activity change, negative = inhibition” value falls from 18.3% to 1.77%.

Compared with CC(C)(C)NC(=O)C(c1ccc(Cl)cc1)N(CCO)C(=O)c1snc(C(N)=O)c1N (stereo not drawn), Cc1ccc(C(=O)O)cc1NC(=O)c1ccc(Cn2nc(C)c(Cl)c2C)o1 is higher in “activity change, negative = inhibition” value: -12.6% for the first, 5.12% for the second.

First: COC(=O)CCc1ccccc1S(=O)(=O)N(CCC(=O)OC)Cc1ccccc1
Second: N=c1oc2ccccc2cc1C(=O)NCc1ccccc1
The “activity change, negative = inhibition” value of the first is lower: -5.18% for the first, 3.1% for the second.

Going from CCOC(=O)C1=C(c2ccccc2)NC(=O)NC1c1cc(OCC)c(O)c([N+](=O)[O-])c1 (stereo not drawn) to CCOC(=O)c1cc(Sc2ccccc2N)cc(C(=O)OCC)n1, the “activity change, negative = inhibition” value rises from 35% to 43.4%.

Going from Nc1ccccc1Sc1ccc(C(F)(F)F)cc1[N+](=O)[O-] to N#Cc1ccccc1NC(=O)c1ccc2c(c1)OCO2, the “activity change, negative = inhibition” value falls from 3.1% to -0.235%.

Going from COc1ccc(N2CCN(C3CCCCC3NS(=O)(=O)c3ccccc3)CC2)cc1 (stereo not drawn) to CCOC(=O)c1cnc(-c2ccccc2)nc1Oc1ccc(C)cc1, the “activity change, negative = inhibition” value falls from -0.458% to -0.933%.

Compared with O=C(N/N=C/c1ccc2c(c1)OCO2)c1ccc(Cn2cc([N+](=O)[O-])cn2)o1, O=C(N/N=C/c1ccc(O)cc1)/C(=C/c1ccc([N+](=O)[O-])cc1)NC(=O)c1ccccc1 is lower in “activity change, negative = inhibition” value: 28.1% for the first, 4.46% for the second.

Going from CC(C)c1c(C(=O)N/N=C/c2ccccc2C(=O)O)nnn1-c1nonc1N to Cc1ccc(/C=N/NC(=O)CSc2ccccn2)o1, the “activity change, negative = inhibition” value rises from 0.169% to 15.4%.

First: O=C(O)/C=C/C(=O)Nc1ccc(F)cc1F
Second: Cc1c(NC(=O)/C=C/C(=O)O)cccc1[N+](=O)[O-]
The “activity change, negative = inhibition” value of the first is higher: 10.8% for the first, -4.11% for the second.

Going from C/C(=N\NC(=O)NC1CCCCC1)c1ccc(OC(F)F)cc1OC(F)F to COc1ccc(C(=O)NC(C)Cn2nc(C)cc2C)cc1OC1CCN(C(C)=O)CC1 (stereo not drawn), the “activity change, negative = inhibition” value rises from -26.9% to 4.79%.

Compared with Cc1ccc(/C=N/NC(=O)Cn2nc(C)c(Br)c2C)o1, C/C(=N/NC(=O)c1ccc(Br)o1)c1ccc(C)o1 is higher in “activity change, negative = inhibition” value: -22.6% for the first, -4.16% for the second.

Compared with COc1ccc(S(=O)(=O)N2CCOC2CNC(=O)C(=O)NCc2ccncc2)cc1OC (stereo not drawn), Cc1cc(=O)oc2c(C)c(OCC(=O)NCCc3ccc(S(N)(=O)=O)cc3)ccc12 is higher in “activity change, negative = inhibition” value: -23.5% for the first, -3.62% for the second.

Compared with O=C(Nc1ccccc1)/C(=C/c1ccc([N+](=O)[O-])cc1)NC(=O)c1ccccc1, Oc1ccc2ccccc2c1C=Nc1ccccc1 is lower in “activity change, negative = inhibition” value: -5.91% for the first, -30.3% for the second.

First: CCCCc1nc2cc(C(=O)NCCc3cnn(C)c3)ccc2o1
Second: CC(C)c1nc2cc(C(=O)NC(C)c3cnn(C)c3)ccc2o1 (stereo not drawn)
The “activity change, negative = inhibition” value of the first is higher: 32.8% for the first, 7.34% for the second.

First: COc1ccccc1-c1cnn2c(N3CCOCC3)cc(C)nc12
Second: COc1cc(CO)ccc1OCC(=O)Nc1cccc2ccccc12
The “activity change, negative = inhibition” value of the first is lower: 1.17% for the first, 6.69% for the second.

Going from CCOC(=O)N1CCC(N2Cc3cccc(C(=O)Nc4c(C)cccc4CC)c3C2=O)CC1 to Cc1ccc(NS(=O)(=O)c2cc3c(cc2C)NC(=O)CO3)cc1, the “activity change, negative = inhibition” value rises from -1.98% to 21.6%.

First: Cc1cc(C)n(-c2c(F)c(F)c(COC(=O)c3ccccc3)c(F)c2F)n1
Second: C=CCn1cnc2scc(-c3ccccc3)c2c1=O
The “activity change, negative = inhibition” value of the first is higher: 22% for the first, 16% for the second.

Going from C=CCNC(=O)CSc1nc2scc(-c3ccco3)c2c(=O)n1CC=C to CC(C)(C)c1cc[n+](-c2[nH]c(=O)sc2/C=N/N=C(\[O-])c2ccccc2)cc1, the “activity change, negative = inhibition” value falls from 2.33% to -9.35%.

For Cc1c(CN2CCC(CO)(CCOc3ccccc3)CC2)[nH]c2ccc(Cl)cc12, the Potency was 11.2 µM (active).
In the case of CCS(=O)(=O)c1cc([N+](=O)[O-])c(Sc2ccccc2N)s1, the Potency is reported as 7.94 µM (active).
In the case of Cc1c(Cl)c([N+](=O)[O-])nn1Cc1ccc(C(=O)N/N=C\c2cc(Cl)ccc2O)o1, the Potency is reported as 5.01 µM (active).
COC(=O)c1sc(-c2ccc(C(C)(C)C)cc2)cc1NC(=O)/C=C/C(=O)O was tested, and the Potency was 12.6 µM (active).
For Cc1ccc(/C=N/NC(=S)NC2CCCCC2)o1, the Potency was 0.251 µM (active).
C/C(=N\NC(=S)NC1CCCCC1)c1ccc(C)o1 was tested, and the Potency was 0.631 µM (active).
For O=C(N/N=C/c1cc([N+](=O)[O-])ccc1O)/C(=C\c1cccs1)NC(=O)c1ccccc1, the Potency was 11.2 µM (active).
With Oc1ccc(N=Nc2nccs2)c(O)c1 the Potency was 7.08 µM (active).
With Oc1ccc2ccccc2c1N=Nc1nccs1 the Potency was 1.26 µM (active).
With CCOC(=O)c1cnc(-n2nc(C)cc2C)nc1NNc1cc(C)nc(-c2ccccc2)n1 the Potency was 0.1 µM (active).
In the case of C=CCn1c(=S)[nH]c2scc(-c3ccco3)c2c1=O, the Potency is reported as 1.58 µM (active).
